In the emibetuzumab library of Makowski et al. (2022):
The list shows a part of the results. How many sequences the whole screen found active is unknown.

B1: VH:VL chains; a variant is named by its letters at X, in order (parent)
chain 1: QVQLVQSGAEVKKPGASVKVSCKASGYTFTDYXMHWVRQAPGQGLEWMGXVNPNXXXTTYNQKFEGRVTMTTDTSTSTAYMELRSLRSDDTAVYYCARXNXLDXWGQGTTVTVSS
chain 2: DIQMTQSPSSLSASVGDRVTITCSVSSSVSSIYLHWYQQKPGKAPKLLIYSTSNLASGVPSRFSGSGSGTDFTLTISSLQPEDFATYYCQVYSGYPLTFGGGTKVEIK

Variants of: B1
Assay: yeast display scFab, FACS + sequencing
Settings: with MET
How it was run: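 A yeast surface library of scFab variants carrying heavy-chain CDR mutations went through two magnetic enrichment rounds on Protein A beads coated with HGFR-Fc, then FACS. For sorting, cells were labelled for 3 h at room temperature with 1 nM HGFR-Fc and anti-Myc in PBSB containing 1% milk, and the top 50% of antigen-positive cells were gated. Input and round-3 sorted populations were deep sequenced in two replicates. A sequence was called an antigen binder if it appeared in both antigen-positive samples and a non-binder if it appeared only in the input.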

Row | Variant | antigen binding call
1 | VARADSGV | no binding
2 | VEAGDAAV | no binding
3 | YEGTGSWA | no binding
4 | YRGKSSWA | binds
5 | VEGGGAWA | no binding
6 | VRGGDDWA | no binding
7 | YRGKGSWA | binds
8 | YKGKGSWA | binds
9 | VRGKGAWA | binds
10 | DAARGDAA | no binding
11 | DTGTGAGV | no binding
12 | YRGTGAGV | binds
13 | YRGAGAWV | binds
14 | YRGAGAGV | binds
15 | YRGAGSGV | binds
16 | VTGTGAGV | no binding
17 | YETGNVWF | no binding
18 | DKEGGAVV | no binding
19 | DAGGGDWV | no binding
20 | VTTRADVF | no binding
21 | DGGRAFWF | no binding
22 | VARKGVGV | no binding

Row | Variant | antigen binding call
23 | YRGAGALV | binds
24 | YTGTSDWV | no binding
25 | VKEADAWV | no binding
26 | YKRRDAWV | no binding
27 | YTRGSAWV | no binding
28 | YRRGSASV | binds
29 | YARADSSV | no binding
30 | YKRGSASV | binds
31 | YRRGSSSV | binds
32 | YKRGSAWV | binds
33 | SKKGDFWV | no binding
34 | VETEGDWD | no binding
35 | VRAETDVY | no binding
36 | YRRGSSLV | binds
37 | DAEGDAGD | no binding
38 | VKGRGSGS | binds
39 | VKGRASAS | no binding
40 | VGGRGDGS | no binding
41 | VKGGSFGS | no binding
42 | VKGRGAGS | binds
43 | VTEGGDVA | no binding
44 | YTTGGDWA | no binding

Row | Variant | antigen binding call
45 | DATGGSVD | no binding
46 | DTGGDDGF | no binding
47 | YARADDAS | no binding
48 | VETGGAAA | no binding
49 | VRRGGSAA | binds
50 | VETGGAVA | no binding
51 | VRTGGAAA | binds
52 | VEGEDAAA | no binding
53 | VRRGGAAA | binds
54 | VEGGGDWA | no binding
55 | VEGAASWF | no binding
56 | YRKGSASD | binds
57 | YRKGAASD | binds
58 | SRKGAASD | no binding
59 | VRAGDALV | no binding
60 | YRAKSALV | binds
61 | VRARGALV | binds
62 | YRARGALV | binds
63 | VEAGDALV | no binding
64 | YTAGSALV | no binding
65 | VGGTGDVF | no binding
66 | DGGADVGA | no binding

Row | Variant | antigen binding call
67 | DKGTDVGA | no binding
68 | FRRGSSGS | binds
69 | FRRGGSGS | binds
70 | FRRGSSGD | binds
71 | FRRGGSGV | binds
72 | FARGASGV | no binding
73 | DAGAAAGD | no binding
74 | DKREADVA | no binding
75 | FKKGSFGA | no binding
76 | FRAGGSAA | binds
77 | FKKGSAVA | binds
78 | FEEEGSAA | no binding
79 | FKGEDAVA | no binding
80 | VKRGSSAA | binds
81 | FKKGSSAA | binds
82 | FKGEGDAA | no binding
83 | ATTKSDAA | no binding
84 | SREAADWV | no binding
85 | DAGGGDVA | no binding
86 | DARENAGY | no binding
87 | DEGTGALA | no binding
88 | FGRGSSWA | no binding

Row | Variant | antigen binding call
89 | FRRGDSAA | binds
90 | FKRKNSAA | no binding
91 | FRRGGSAA | binds
92 | FRRGSSAA | binds
93 | FKRGSSAA | binds
94 | DGERTAGV | no binding
95 | VREEGDGA | no binding
96 | VTTGGDGV | no binding
97 | YRAGGAWY | binds
98 | YRAGGYWY | binds
99 | DRAGDDWY | no binding
100 | YRAGGDWY | binds
101 | YTAGSDWY | no binding
102 | YRARGAWY | binds
103 | DGGTSYSV | no binding
104 | SKEAGYSV | no binding
105 | VTGEDDAV | no binding
106 | ATGANSLD | no binding
